Experimental data: PubChem BioAssay AID651702 (NMMLSC, 2012)
Among all 360,000 compounds or so, about 2,400 (0.67%) were called active.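 The calls were made as follows: active = inhibition above about 55% (limit read from the data); inconclusive = no clear call, values can overlap the other calls; inactive = the rest.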 The sample as a whole holds a higher share of actives than the screen did.

Assay: LAMP-1 surface exposure blockers, TALL-104 cells – cell-based, flow cytometry, MLPCN library, primary screen (AID 651702)
Details: TALL-104 LAMP-1 surface exposure, at 10 µM, stronger effect = higher value, cells stimulated with thapsigargin and PMA

Compound | inhibition
O=C(Nc1ccc(Cl)cc1)Nc1nnc(/C=C/c2ccccc2)s1 | 70.9% (active)
COc1cccc(NC(=O)C2C(c3ccccc3)C2(Cl)Cl)c1 (centres undefined) | 83.9% (active)
Cc1ccc(C(=O)O)cc1-c1ccc(/C=C2\SC(=O)N(CC(=O)Nc3ccc4c(c3)OCO4)C2=O)o1 | -0.4% (inactive)
CCc1ccc(Nc2n[n+](-c3ccccc3)c(-c3cccc(Cl)c3Cl)s2)cc1 | 5.9% (inactive)
Cc1cccc(CNC(=O)c2sc(=O)n(Cc3ccccc3C)c2C)c1 | -3.5% (inactive)
CCCN(CCC)c1nc2c(C)cccn2c(=O)c1/C=C1/SC(=S)N(Cc2ccco2)C1=O | 57.2% (active)
CCOC(=O)CSc1nc2c(c(=O)n(Cc3ccccc3Cl)c(=O)n2C)n1C | -0.4% (inactive)
COC(=O)[C@@]12CCCN1[C@H](c1ccc(-c3ccc(F)cc3)c(OC)c1)[C@H]1C(=O)N(C)C(=O)[C@H]12 | -14% (inactive)
CCc1oc(-c2ccc(OC)cc2)c(C(=O)OCCCCCO)c1C(C)OCCO (centres undefined) | 3.7% (inactive)
Cc1cc(SCC(=O)c2ccccc2)nc(SCC(=O)c2ccccc2)n1 | 78.5% (active)
Cc1ccc(-c2cnc(NC(=O)CCC(=O)N(C)Cc3ccccc3)n2C)cc1 | -1.9% (inactive)
COc1cccc2oc(CCc3ccccc3)cc(=O)c12 | -4.5% (inactive)
CN1CCN(CCCCOc2cccc3ccccc23)CC1 | 24.7% (inactive)
CCOC(=O)C1=C(CN2CCc3ccccc32)NC(=O)NC1c1ccc(Cl)cc1 (centres undefined) | -0.5% (inactive)
COc1cccc(NC(=O)C2c3cc(OC)c(OC)cc3C(=O)N(C)C2c2cccnc2)c1 (centres undefined) | 1.8% (inactive)
Cc1cc(C)n(CC(O)CN(c2ccccc2)S(=O)(=O)c2ccc3ccccc3c2)n1 (centres undefined) | -1% (inactive)
COc1ccc(/C=C(\C#N)c2c[nH]c3ccccc23)cc1 | 90.4% (active)
O=C(CN1C(=O)NC2(CCCCCC2)C1=O)NCc1cccs1 | -5.2% (inactive)
CC1CCN(C(=S)c2cccc([N+](=O)[O-])c2)CC1 | 0.5% (inactive)
COc1ccc(C(O)c2nc(-c3ccc(OC)nc3)cs2)cc1 (centres undefined) | -0.4% (inactive)

Compound | inhibition
O=C(CN1C(=O)/C(=C\c2ccc(C(F)(F)F)cc2)Sc2ccccc21)NCc1ccco1 | -0.7% (inactive)
CCCCN1CC(COCc2ccccc2)OCCS1(=O)=O (centres undefined) | -5.6% (inactive)
CC1=NOC(=O)/C1=C\c1ccccc1 | -7.3% (inactive)
Cc1ccc(N(C(=O)CNC(=O)c2ccco2)C(C(=O)NC2CCCC2)c2ccncc2)cc1 (centres undefined) | -16.9% (inactive)
O=C(/C=C/Sc1ncn[nH]1)c1ccc(Cl)cc1 | 69% (active)
O=C(NC(=O)c1ccccc1N1CCCCC1)Nc1ccc(Br)cc1 | 84.6% (active)
COc1ccc(C(=O)NCC2CCCO2)cc1S(=O)(=O)NCc1ccc(Cl)cc1 (centres undefined) | -5.7% (inactive)
O=C(Nc1ccc(Br)cc1)c1cccc(NC(=O)C2C3CC4OC(=O)C2C4C3)c1 (centres undefined) | 11% (inactive)
C#CCOc1ccc(/C=C2/C(=O)ON=C2C)cc1OCC | -12.5% (inactive)
COCc1c(C(=O)N/N=C/C2CC=CCC2)nnn1-c1nonc1N (centres undefined) | 1.4% (inactive)
O=C(CC(n1cncn1)C(Cl)(Cl)Cl)c1ccc([N+](=O)[O-])cc1 (centres undefined) | 67.9% (active)
CCOC(=O)C1=C(C)NC2=C(C(=O)CC(C)(C)C2)C1c1ccsc1 (centres undefined) | 0.2% (inactive)
CCOc1ccccc1Nc1nnc(SCC(=O)NCC2CCCO2)s1 (centres undefined) | -20.1% (inactive)
C/C(=N\NC(=O)c1ccc(C)cc1)C1C(=O)c2ccccc2C1=O | -2.2% (inactive)
CCOc1ccc(Cl)cc1-c1cc(C(=O)NCc2cccs2)[nH]n1 | 66.5% (active)
COc1ccc(CC(=O)N[C@@H]2c3cc(OC)c(OC)cc3C[C@H]2OCc2ccccc2)cc1 | -2.2% (inactive)
CCN(CC)S(=O)(=O)c1ccc(NC(=O)CN(c2cccc(F)c2)S(C)(=O)=O)cc1 | -6% (inactive)
CN(C)CCNC(=O)c1cccc(-c2cnc3c(NC=O)cc(-c4cccc(C(F)(F)F)c4)cn23)c1 | 39.3% (inactive)
Cc1ccc2[nH]c(=O)c(-c3nc4c(C)cccn4c3NCc3ccco3)cc2c1 | 19.3% (inactive)
O=C(CCn1nnc2ccccc21)OCC(=O)c1ccc([N+](=O)[O-])cc1 | -4.6% (inactive)

Compound | inhibition
CC1CC(C)CN(CCOc2cccc3ccccc23)C1 (centres undefined) | 7.6% (inactive)
CC(=O)NCC(=O)N(Cc1ccco1)C1(C(=O)NC2CCCC2)CCCCC1 | 4.1% (inactive)
COCCNc1nc(Nc2ccccc2Cl)c2sc(-c3ccccc3)cc2n1 | 47.2% (inactive)
CCOc1ccc(C(C)=O)cc1COC(=O)CNC(=O)c1cccs1 | -4.6% (inactive)
COc1ccc(NC(=O)C(C)SCc2ccccc2)cc1 (centres undefined) | -0.5% (inactive)
Brc1cc(Br)c(Oc2cc(Br)c(Br)cc2Br)cc1Br | 0.4% (inactive)
COc1c(C)cc(C(=O)C2CCCN(S(=O)(=O)c3c(C)noc3C)C2)cc1C (centres undefined) | -1.1% (inactive)
COc1ccc(CN2CCN(Cc3cn(C)nc3-c3ccccc3)CC2CCO)c(C)c1C (centres undefined) | 4.6% (inactive)
COc1cccc(CNc2ncc(-c3ccccc3)n2C)c1 | 1% (inactive)
Cc1ccc([N+](=O)[O-])c(OCCCNCC(C)O)c1 (centres undefined) | 0% (inactive)
CN(C)C(CNC(=O)c1ccc(OCc2cn3ccccc3n2)cc1)c1ccco1 (centres undefined) | -4.3% (inactive)
O=C(CC1C(=O)NCCN1Cc1ccc(-c2ccccc2)cc1)NCC1CCOCC1 (centres undefined) | 1.1% (inactive)
COc1cccc(CNc2nc(C(F)(F)F)nc3ccccc23)c1 | 65.7% (active)
CCCC(=O)Nc1nc2ccc(NC(=O)c3c(F)c(F)c(OC)c(F)c3F)cc2s1 | 68.7% (active)
COc1ccc(Br)cc1CN(C)CC(=O)Nc1cc([N+](=O)[O-])ccc1OC | 0.6% (inactive)
CCCCCCCCCCOC(=O)Cn1c(COc2cccc(OC)c2)[n+](C)c2ccccc21 | 63.4% (active)
CC(C)(C)n1nc2c(c1NC(=O)c1cc3ccccc3o1)CSC2 | 0% (inactive)
Cc1nc2nc(SCC(=O)c3ccccc3)[nH]c2cc1Br | -2.1% (inactive)
O=C(NCC1CCCO1)C(C(=O)c1ccccc1)n1cc(Cl)ccc1=O (centres undefined) | 1.4% (inactive)
